Read-outs that look alike come from different tables or passages of the source. About 3,200 (25%) of roughly 13,000 compounds showed an effect of 50% or more. The list shows a part of the results.
Test system: P. falciparum stage V gametocytes
Design: BacTiter-Glo ATP luminescence viability of purified stage V gametocytes in 384-well plates, per cent inhibition versus DMSO
Conditions: 48 h, 5 µM, inhibitor

Structure (SMILES)	% Inhibition [%]	% Inhibition (% Inhibition) [%]
Cc1ccccc1C1CCN(C2CCC(NC(=O)c3ccc(-c4ccccc4)s3)CC2)CC1 (stereo not drawn) [TCMDC-134113]	-48.7	
COc1cccc2sc(Nc3nc(-c4ccccn4)cs3)nc12 [TCMDC-125543]	33.34	
Oc1cccc(-c2cnc3ccc(NCc4ccc(F)cc4)nn23)c1 [TCMDC-136676]	39.41	
COc1ccc2c(c1C1CCN(CCCCNC(=O)c3ccc(NC(=O)c4ccc(Cl)cc4)cc3)CC1)CCCC2 [TCMDC-138553]	46.07	
O=C(CCn1cncn1)N1CCCC(c2[nH]c3ccccc3c2-c2ccncc2)C1 (stereo not drawn) [TCMDC-125377]	-42.34	
CCCCNc1cc(NCCCC)c2c(n1)[nH]c1ccccc12 [TCMDC-131827]	-13.41	
C=Cc1ccccc1C1(O)CCN(CCCCNC(=O)c2ccc(-c3ccc(C#N)cc3)cc2)CC1 [TCMDC-135786]	28.95	
COc1ccc2c(c1C1CCN(CCCCNC(=O)c3ccc(-c4ccc(Cl)cn4)cc3)CC1)CCCC2 [TCMDC-138576]	-10.77	
Cc1ccc(C(=O)Nc2ccnc(N(C)C3CCN(Cc4cccc(O)c4)CC3)c2)cn1 [TCMDC-134967]	-0.6383	
COc1ccc(NC(=O)[C@H](Cc2ccccc2)Nc2cc(C)nc(NCCc3cccnc3)n2)cc1 [TCMDC-134818]	72.32	
Cc1[nH]c(C)c(-c2ccc(OCc3ccc(F)cc3)cc2)c(=O)c1Br [TCMDC-138928]	4.156	
COc1cc2c(cc1OC)CN(CCc1ccc(NC(=O)c3cc4cc(Cl)ccc4[nH]3)cc1)CC2 [TCMDC-138249]	-9.297	
O=C1Nc2cccc3c2C1(CCCCN1CCC(c2cc4ccncc4[nH]2)CC1)CCC3 (stereo not drawn) [TCMDC-141151]		27.49
COc1ccc(-c2cccc(NC(=O)c3cccc(Cl)c3)c2)cc1CN1CCC(O)CC1 [TCMDC-132618]	87.3	
C=C[C@H]1CN2CC[C@H]1C[C@H]2[C@H](O)c1ccnc2ccc(OC)cc12 [TCMDC-123939]		23.69
CCCCCCN=C(N)c1ccc(OCCCCCOc2ccc(C(N)=NCCCCCC)cc2)cc1 [TCMDC-137619]	113.3	
FC(F)c1nc2ccccc2n1-c1nc(N2CCOCC2)nc(N2CCOCC2)n1 [TCMDC-137004]	98.45	
CC(O)C1CCCCN1C(=O)c1ccc(-c2ccc(-c3nc4ccccc4[nH]3)s2)cc1 (stereo not drawn) [TCMDC-132330]	-3.595	
N#Cc1ccc(N2CCN(Cc3cccc(-c4ccc(-c5nc6cc(C(F)(F)F)ccc6[nH]5)s4)c3)CC2)nc1.O=C(O)C(F)(F)F [TCMDC-133114]	-37.6	
CCCCCCCN1CCC(CCNc2ccnc3ccc(OC)cc23)CC1 [TCMDC-139197]	97.49	
O=C(Nc1ccccc1Cc1ccccc1)c1ccccc1C(F)(F)F [TCMDC-123550]	54.56	
O=C(N[C@H](Cc1ccc(Cl)cc1)C(=O)N1CCN(c2ccnc3cc(Cl)ccc23)CC1)[C@H]1Cc2ccccc2CN1 [TCMDC-141498]	2.012	

Structure (SMILES)	% Inhibition [%]	% Inhibition (% Inhibition) [%]
CCNc1cc(C(=O)N[C@@H](Cc2ccccc2)[C@H](O)CNC23CCC(CC2)CC3)cc(N2CCCCS2(=O)=O)c1 [TCMDC-135390]	43.97	
Oc1ccc(CCNc2nc(N/N=C/C=C/c3ccc(Cl)cc3)nc(N3CCNCC3)n2)cc1 [TCMDC-138545]	-5.801	
COc1ccc2nccc([C@@H](O)CNCCCN(C)CCOc3cc(F)cc(F)c3)c2c1 [TCMDC-141051]	75.1	
NC(=O)c1cccc(C(=O)Nc2cccc(-c3cccc(-c4nc5ccc(C(F)(F)F)cc5[nH]4)c3)c2)c1 [TCMDC-132199]	-28.51	
C=C(NC(=O)c1cc(C)cc(C)c1)C(=O)OC [TCMDC-131725]	5.196	
N#Cc1ccc(-c2ccc(C(=O)NCCCCN3CCC(c4ccc5c(c4OCc4ccccn4)CCCC5)CC3)cc2)cc1 [TCMDC-138737]	66.39	
Cc1cc(C(=O)Nc2nc(-c3ccccn3)nc3ccsc23)no1 [TCMDC-135243]	58.63	
CCCCCCN1CCC(NCc2ccc(CN(C)C)cc2)CC1 [TCMDC-141662]	16.26	
CC(C)c1ccc(NC(=O)c2cccc(CN3CCCN(Cc4cccc(C#N)c4)CC3)c2)cc1 [TCMDC-135975]	18.13	
O=C(Cc1ccc(NC(=O)c2ccc(O)c(-c3ccc(Cl)c(Cl)c3)c2)cc1)NCCc1ccc(Cl)c(Cl)c1 [TCMDC-140873]	3.533	
Cc1cccc2[nH]c(-c3ccc(-c4cccc(NC(=O)Nc5ccsc5)c4)cc3)nc12 [TCMDC-133217]	-11.37	
CC(CCCCC(=O)Nc1ccc(CC(C)NCCc2cccc(Cl)c2)cc1)NCCc1cccc(Cl)c1 (stereo not drawn) [TCMDC-139799]	105.4	
NC(=O)c1cc2nc(Nc3ccc(F)cc3)nc(NC3CCC3)c2[nH]1 [TCMDC-137003]	-67.45	
CC(=O)N[C@H](C(=O)Nc1cccc(-c2ccc(-c3nc4cccc(C)c4[nH]3)s2)c1)C(C)C [TCMDC-136855]	31.89	
COc1ccccc1CNC(=O)c1ccc(N2CCN(c3ccncc3)CC2)cn1 [TCMDC-135158]	60.69	
CCc1cc2c(cc1OCCN(C)C)N(C(=O)Nc1ccc(-c3ccncc3)c(Cl)c1)CC2 [TCMDC-139214]	8.963	
O=S(=O)(NCCN1CCCC1)c1ccc(-c2ccc(CNCc3ccc(F)cc3)cc2)cc1 [TCMDC-132280]	62.82	
O=[N+]([O-])c1nc(Br)n(Cc2ccc(Cl)cc2)n1 [TCMDC-125048]	51.98	
Cc1nn(CC(O)Cn2c3ccc(Br)cc3c3cc(Br)ccc32)c(C)c1Br (stereo not drawn) [TCMDC-124164]	72.64	
Cc1cc(F)ccc1C1CCN(CCCCNC(=O)c2ccc(NC(=O)c3ccc(Cl)cc3)cc2)CC1 [TCMDC-138363]	13.4	
O=C1Nc2cccc3c2C1(CCCCN1CCC(c2cc4ccncc4[nH]2)CC1)CCC3 (stereo not drawn) [TCMDC-141221]		84.1
O=C(CCCCCNC(=O)c1ccc(O)c(-c2ccc(Cl)c(Cl)c2)c1)NC1CCCc2ccccc21 (stereo not drawn) [TCMDC-140866]	4.143	

Structure (SMILES)	% Inhibition [%]	% Inhibition (% Inhibition) [%]
Cc1nnnn1-c1ccc(C(=O)N2CCC3(CC2)CN(Cc2ccc(Cl)c(Cl)c2)C(=O)O3)cc1 [TCMDC-141691]	-63.06	
Cc1noc(C)c1C(=O)N1CCCC(c2[nH]c3c(C)cccc3c2-c2ccncc2)C1 (stereo not drawn) [TCMDC-125361]	56.42	
O=C(NCCCNc1ccnc2cc(Cl)ccc12)c1ccccc1F [TCMDC-125231]	46.84	
O=C(Nc1ccc(C(F)(F)F)cc1)NC1CCN(c2ccnc3cc(Cl)ccc23)CC1 [TCMDC-133568]	-13.61	
NC(=O)c1sc(-n2cnc3ccc(C(=O)NCCN4CCOCC4)cc32)cc1OCc1ccccc1C(F)(F)F [TCMDC-135181]	-45.79	
Cc1[nH]c(C)c(-c2cccc(-c3ccc(OC(F)(F)F)cc3)c2)c(=O)c1Br [TCMDC-135303]	76.13	
CO/C(=C\C=C\c1cc2cc(Cl)c(Cl)cc2[nH]1)C(=O)NCCCN1CCN(c2cccc(OCC(=O)Nc3cccc(C(=O)c4ccccc4)c3)c2)CC1 [TCMDC-139411]	32.5	
CCc1c(C)c2ccc3c(c2oc1=O)CN(CCc1ccc(F)cc1)CO3 [TCMDC-125082]	34.69	
CN1CCN(c2cccc(-c3nnc(-c4ccc(OCC(=O)NCc5cccc(C(F)(F)F)c5)c([N+](=O)[O-])c4)o3)c2)CC1 [TCMDC-134941]	-68.92	
O=S(=O)(Nc1cccc(CCN2CCC(N3CCCCC3)CC2)c1)c1ccc(Cl)cc1 [TCMDC-134065]	22.65	
C[C@H](NC(=O)[C@H](Cc1ccccc1)NC(=O)OC(C)(C)C)C(=O)N[C@@H](CC1CCCCC1)C(O)CN (stereo partly drawn) [TCMDC-137178]	-9.62	
CC(=O)N[C@H](C(=O)Nc1ccc(-c2ccc(-c3nc4ccc(C(F)(F)F)cc4[nH]3)cc2)cc1)C(C)C [TCMDC-136854]	-3.438	
Cc1ccc(-c2cc3nc4c(c(NCCCn5ccnc5)n3n2)CCC4)cc1 [TCMDC-124390]	12.49	
O=C(NCCCCN1CCN(c2cccc(Cl)c2Cl)CC1)c1ccc2c(c1)CCN(C1CCC1)CC2 [TCMDC-136053]	20.89	
O=C(NC1CCC(N2CCN(c3cccc4[nH]ccc34)CC2)CC1)c1cc2cccnc2[nH]1 (stereo not drawn) [TCMDC-134216]	-40.15	
CC1(C)N=C(N)N=C(N)N1OCCCc1cc(Cl)c(Cl)cc1Cl [TCMDC-131696]	1.916	
Clc1ccc(-n2cnc3c(Nc4ccc(Oc5ccccc5)cc4)ncnc32)cc1Cl [TCMDC-138209]	88.06	
Cc1cccc2[nH]c(-c3cccc(-c4ccc(NC(=O)CN5CCOCC5)cc4)c3)nc12 [TCMDC-136970]	-20.19	
FC(F)(F)Oc1ccc(Nc2cc(-c3ccncc3)nc(-c3cccnc3)n2)cc1 [TCMDC-125416]	22.38	
COc1cc(CNC[C@@H](O)[C@H](Cc2ccccc2)NC(=O)c2cc(C3CCCC3)cc(N3CCCS3(=O)=O)c2)cc(OC)c1 [TCMDC-134560]	26.15	
Oc1ccc(CCNCCCCCNCCCc2ccc(Cl)cc2)cc1O [TCMDC-131279]	112.4	
COC(=O)c1ccc2nc(-c3ccc(C(=O)NCc4ccc(Cl)c(Cl)c4)cc3)[nH]c2c1 [TCMDC-140445]	73.87	
